Measurements from PubChem BioAssay (NCATS).
Results filed as inconclusive are left out. A call without a number means that no potency is given here. Activity calls are given as the source filed them. Calls follow the shape of the dose curve; as a rule, active = well fitted inhibition curve with a large enough effect; inconclusive = small, poorly fitted or top-dose-only effect; inactive = no such curve, though single readings can be large or run the other way. *1 amine or outer side, *2 acyl side, *3 side chain or, on linkers, in order; H or OH if unused. Where a SMILES comes first, the peptide text is derived from it. [ ]: non-standard residue; d: D form. Ala(indol-2-yl) = N[C@@H](Cc1cc2ccccc2[nH]1)C(=O)O; X5 = CC(CC(O[*:1])C(=O)[*:2])C(=O)O; NMeV = CN[CH](C(=O)O)C(C)C; NMeA = CN[CH](C)C(=O)O; Aib = CC(C)(N)C(=O)O; βAla = NCCC(=O)O

Tested on: Zika virus NS2B-NS3 protease (unlinked complex)
Assay: Primary screen GU Rhodamine qHTS for Zika virus inhibitors: Unlinked NS2B-NS3 protease assay (AID 1347159); also: nearly all actives have a fitted effect of over 60% in size
Details: Recombinant ZIKV NS2B-NS3 protease, Rhodamine110 substrate fluorescence; series mostly up to 107 µM
From the text: Avindra Nath, Ph.D., National Institute of Neurological Disorders and Stroke (NINDS), Bethesda, MD
Radhakrishnan Padmanabhan, Ph.D., Georgetown University (GU), Washington D.C.
Zika Virus causes congenital defects, including microcephaly and is associated with Guillain-Barre syndrome, eningoencephalitis and myelitis in infected adult. […] Using a target-based approach, we hope to establish a screening paradigm to uncover novel, cell-active NS2B-NS3 protease (Zika Virus) specific inhibitors from NCATS' collection of small molecules using qHTS.
Four assay panel was created to identify potential Zika Virus inhibitors. Namely, (1) GU unlinked NS2B-NS3 AMC tagged protease qHTS, (2) GU unlinked NS2B-NS3 Rhodamine tagged protease qHTS, (3) NINDS linked NS2B-NS3 AMC tagged protease qHTS, (4) NINDS linked NS2B-NS3 Rhodamine tagged protease qHTS. Active compounds were re-acquired and re-screened to confirm inhibition. Inhibitors were further screened against various confirmatory and counterscreens in dose response format.
Early Translation Branch (ETB)
National Center for Advancing Translational Sciences (NCATS), Rockville, MD
National Institute of Health (NIH), Bethesda, Maryland
Padmanabhan lab provided the NS2B hydrophilic domain and NS3 protease domain in a noncovalent complex used for the unlinked assay. Control compound aprotinin is obtained from Thermo Scientific (#78432; Waltham, Massachusetts). Rhodamine110 substrate ([N-Cbz]-Nle-Lys-Arg-Arg-Rhod110-Arg-Arg-Lys-Nle-[N-Cbz]) was purchased from either Genscript or Bachem.
1536-well Protease (Rhodamine110 Substrate) Assay:
Briefly, 3 microL of enzyme (25 nM final concentration), in assay buffer (10 mM Tris-HCl pH 8.0 with 0.01% Tween 20) were dispensed into a 1,536-well solid-bottom black plate (Greiner Bio One, Monroe, NC). Twenty-three nL of compounds (final concentration range 7.28 nM to 114 microM) or control Aprotinin (final concentration range 3.47 nM to 114 microM) were transferred via Wako Pin-tool (Wako Automation, Richmond, VA). Samples were incubated (room temperature, protected from light) for 15 minutes followed by a 1 microL Rhodamine110 substrate addition (1.5 microM final concentration). Plates were then immediately read on a ViewLux High-throughput CCD imager (PerkinElmer, Waltham, MA) equipped with FITC fluorescence optics (480(20) nm excitation, 540(25) nm emission), then incubated (room temperature, protected from light) for 15 minutes (~15% conversion). The change in fluorescence intensity over the 15-minute reaction period was normalized against no-inhibitor and no-enzyme controls and the resulting percent inhibition data were fitted to a 4-parameter Hill equation. Aprotinin was used as intraplate control.

| SMILES | Potency | activity change, negative = inhibition |
| --- | --- | --- |
| COc1cc(N2CCN(C)CC2)ccc1N | inactive | – |
| C[C@@H]1O[C@@H](O[C@H]2CC[C@@]3(C)C(CC[C@@H]4C3CC[C@]3(C)[C@@H](C5=CC(=O)OC5)CC[C@]43O)C2)[C@H](O[C@@H]2O[C@H](CO)[C@@H](O)[C@H](O)[C@H]2O)[C@H](O)[C@H]1O (stereo not given in full) | inactive | – |
| C[C@]12CC[C@H](O[C@@H]3O[C@H](CO)[C@@H](O)[C@H](O)[C@H]3O[C@@H]3O[C@H](CO)[C@@H](O)[C@H](O)[C@H]3O)CC1=CC[C@@H]1[C@@H]2CC[C@]2(C)[C@@H](C3=CC(=O)OC3)CC[C@]12O | inactive | – |
| CC(=O)OC[C@]12C[C@H](OC(=O)CC(C)C)C(C)=C[C@H]1O[C@@H]1[C@H](O)[C@@H](O)[C@@]2(C)[C@]12CO2 | inactive | – |
| FC(F)(F)c1ccc(N2CCNCC2)nc1Cl | inactive | – |
| CCC(C)C1NC(=O)C2CCCN2C(=O)C(CC(C)C(=O)O)OC(=O)CCNC(=O)C(C)N(C)C(=O)C(C(C)C)N(C)C1=O (stereo not given) (cyclo([X5]PI[NMeV][NMeA][βAla]); configuration not given here) | inactive | – |
| Cc1ccc(-n2nccn2)c(C(=O)N2CCN(c3nc4cc(Cl)ccc4o3)CCC2C)c1 (stereo not given) | inactive | – |
| CC1=CC2/C=C(\C)CCC(O)C(O)/C=C/C(=O)OC23C(=O)NC(CC(C)C)C3C1C (stereo not given) | inactive | – |
| CC(C)(NC(=O)[C@@H](N)Cc1ccc(O)cc1)C(=O)N[C@@H](Cc1cc2ccccc2[nH]1)C(=O)N[C@@H](Cc1ccccc1)C(=O)O (H-Y[Aib][Ala(indol-2-yl)]F-OH) | – | 11.5% [at 19.1 µM] (inactive) |
| C=C1C2(C)CC3C(C)(O)C4=CC(=O)OC(C)(C)C4=CCC3(C)C13C(=O)OC(C)C3(O)C2=O (stereo not given) | inactive | – |
| CC(C)OC(=O)c1ccnc2cc(C(OCCN3CCCCC3)c3ccccc3Cl)sc12 (stereo not given) | inactive | – |
| C[C@]12CC[C@H]3[C@@H](CCC4=C/C(=N/OCC(=O)O)CC[C@@]43C)[C@@H]1CC[C@@H]2O | inactive | – |
| Cc1cccc(NC(=O)N[C@H]2CN(C)c3ccccc3C(c3ccccc3)=N2)c1 | inactive | – |
| c1ccc(C2(c3ccccc3)OC[C@@H]([C@H]3CCCCN3)O2)cc1 | inactive | – |
| CCC(C)C1NC(=O)C(C(C)=O)=C1O (stereo not given) | inactive | – |
| C[C@@H]1O[C@@H](O[C@H]2CC[C@@]3(C)C(CC[C@@H]4C3CC[C@]3(C)[C@@H](C5=CC(=O)OC5)CC[C@]43O)C2)[C@H](O)[C@H](O)[C@H]1O (stereo not given in full) | inactive | – |
| C=C1[C@@H](C)[C@H]2[C@H](Cc3ccccc3)NC(=O)[C@]23[C@H](OC(C)=O)/C=C/[C@](C)(O)C(=O)[C@@H](C)C/C=C/[C@H]3[C@@H]1O | inactive | – |
| O=C(C[C@@H]1NCCC[C@H]1O)Cn1cnc2ccccc2c1=O | inactive | – |
| C#C[C@]1(O)CC[C@H]2[C@@H]3CC[C@H]4Cc5nc6nc7ccccc7n6cc5C[C@]4(C)[C@H]3CC[C@@]21C | inactive | – |
| CCC1C2CC3C4N(C)c5ccccc5C45CC(C2C5O)N3C1O (stereo not given) | inactive | – |

| SMILES | Potency | activity change, negative = inhibition |
| --- | --- | --- |
| NCCCCCNC1(c2ccccc2)CCCCC1 | inactive | – |
| CCC1CC2CN3CCc4c([nH]c5ccccc45)C(C(=O)OC)(C2)C13 (stereo not given) | inactive | – |
| CO[C@H]1[C@@H](O)[C@@H](C)O[C@@H](O[C@@H]2C=C3C(OC(C)=O)CC4(O)C(CC[C@]5(C)[C@@H](C6=CC(=O)OC6)CC[C@]45O)[C@@]3(C)CC2)[C@@H]1O (stereo not given in full) | inactive | – |
| CNC(=O)c1cc(C#N)cc(C)c1NC(=O)c1cc(Br)nn1-c1ncccc1Cl | inactive | – |
| CN(CC[C@H](N)CC(=O)N[C@H]1C=C[C@@H](n2ccc(N)nc2=O)O[C@@H]1C(=O)O)C(=N)N | – | 11.2% [at 19.1 µM] (inactive) |
| Clc1ccc([C@]23CNC[C@H]2C3)cc1Cl | inactive | – |
| CC(=O)N1N=C(c2ccc(N)cc2)c2cc3c(cc2C[C@H]1C)OCO3 | inactive | – |
| CN1C[C@@H]2CN(c3ccc(-c4ccccc4)nn3)C[C@@H]2C1 | inactive | – |
| C[C@]12CCC(=O)C=C1CC[C@@H]1[C@@H]2[C@@H](O)C[C@]2(C)C(=O)CC[C@@H]12 | inactive | – |
| COC1CC(O[C@H]2CC[C@@]3(C)C(CCC4C3CC[C@]3(C)C(C5=CC(=O)OC5)CCC43O)C2)OC(C)C1OC1OC(COC2OC(CO)C(O)C(O)C2O)C(O)C(O)C1O (stereo not given in full) | inactive | – |
| CC1=CC(=O)[C@@H](O)[C@]2(C)C3[C@@H](O)[C@@H]4OC(=O)[C@@H]([C@H]4C)[C@]3(C)C(=O)[C@H](O)[C@@H]12 (stereo not given in full) | inactive | – |
| C=C1[C@@H](C)C2[C@H](Cc3ccccc3)NC(=O)[C@@]23C(/C=C/C[C@H](C)C[C@@](C)(O)/C=C/[C@@H]3OC(C)=O)[C@@H]1O (stereo not given in full) | inactive | – |
| CC1CCCC(O)CC(=O)Cc2cc(O)cc(O)c2C(=O)O1 (stereo not given) | inactive | – |
| Cc1ccc2c(c1)[C@H]1CN(C)CC[C@H]1N2C(=O)CSc1nnnn1-c1ccc(Cl)cc1 | inactive | – |
| O=C1CN=C(c2cccc(Br)c2)c2oc3ccccc3c2N1 | inactive | – |
| CCCCCn1cc(C(=O)Oc2cccc3cccnc23)c2ccccc21 | inactive | – |
| NNC(=O)c1nn(Cc2ccc(Cl)cc2Cl)c2ccccc12 | inactive | – |
| CC[C@H]1C2CC3[C@@H]4N(C)c5ccccc5[C@]45C[C@@H]([C@H]2[C@H]5O)N3[C@H]1O | inactive | – |
| CCCCOC(=O)c1ccnc2cc(C(OCCN3CCCCC3)c3ccccc3Cl)sc12 (stereo not given) | inactive | – |
| CCCN(CCC)[C@@H]1CCc2ccc3[nH]c(C#N)cc3c2C1 | inactive | – |
